Assay [1] can be described thus: Viability qHTS for spleen associated tyrosine kinase inhibitor (SYKi) drug resistant MV4-11 cells (AID 1963824). Note: nearly all actives have a fitted effect of over 35% in size. The method, boiled down:
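SYK-inhibitor-resistant MV4-11 AML cells were seeded at 500 per well onto compound and cultured 72 hours (37 °C, 5% CO2). CellTiter-Glo was then added, and after 10 min at room temperature, luminescence gave viability.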
In general terms: qHTS replaces the single test concentration by a dilution series.

Assay [2] can be described thus: Cellular viability qHTS for adrenocortical cancer (ACC) cell line NCI-H295R (AID 1963990). Note: nearly all actives have a fitted effect of over 60% in size. The method, boiled down:
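CellTiter-Glo ATP luminescence, read 48 h after compound addition, measured viability of NCI-H295R adrenocortical cells grown serum-free with ITS. Final concentrations spanned up to 46 uM. Data normalized to DMSO and doxorubicin, fitted for IC50 and maximal response.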

A short description of assay [3]: Quantitative highthroughput screen to assess conditional lethalithy of NOMO1 cells grown in RPMI1640 with untreated serum (RPMI+s) (AID 1963876). Note: nearly all actives have a fitted effect of over 35% in size. The method, boiled down:
(§1)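 Each medium arm—HPLM with 10% dialyzed FBS, or RPMI1640 with 5 mM glucose and 10% untreated or dialyzed FBS—was screened against an 11-point, 3-fold compound titration for 48 h at 37 °C, with CellTiter-Glo luminescence as endpoint.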

A short description of assay [4]: Quantitative highthroughput screen to assess conditional lethalithy of NOMO1 cells grown in RPMI1640 with dialyzed fetal bovine serum (RPMI+ds) (AID 1963877). For Viability: series mostly up to about 46 µM. Note: nearly all actives have a fitted effect of over 30% in size. The method, boiled down:
as §1

Assay [5] can be described thus: Quantitative highthroughput screen to assess conditional lethalithy of NOMO1 cells grown in Human Plasma-Like Medium with dialyzed fetal bovine serum (HPLM+ds) (AID 1963878). Note: nearly all actives have a fitted effect of over 35% in size. The method, boiled down: as §1
A short description of assay [6]: Quantitative highthroughput screen to assess conditional lethalithy of P12 Ichikawa cells grown in Human Plasma-Like Medium with dialyzed fetal bovine serum (HPLM+ds) (AID 1963879). For Viability: series mostly up to about 46 µM. Note: nearly all actives have a fitted effect of over 35% in size. To be noted: Potency: viability. The method, boiled down: as §1
Assay [7] is described as follows: Quantitative highthroughput screen to assess conditional lethalithy of P12 Ichikawa cells grown in RPMI1640 with dialyzed fetal bovine serum (RPMI+ds) (AID 1963880). Note: nearly all actives have a fitted effect of over 35% in size. To be noted: Potency: P12-Ichikawa viability. In a few lines: as §1
A short description of assay [8]: Quantitative highthroughput screen to assess conditional lethalithy of P12 Ichikawa cells grown in RPMI1640 with untreated serum (RPMI+s) (AID 1963881). For Viability: series mostly up to about 46 µM. Note: nearly all actives have a fitted effect of over 35% in size. To be noted: Potency: viability. In a few lines:
as §1

The nature of assay [9]: Quantitative highthroughput screen to assess conditional lethalithy of SEM cells grown in Human Plasma-Like Medium with dialyzed fetal bovine serum (HPLM+ds) (AID 1963882). For Viability: series mostly up to about 46 µM. Note: nearly all actives have a fitted effect of over 35% in size. In a few lines:
as §1

Assay [10] can be described thus: Quantitative highthroughput screen to assess conditional lethalithy of SEM cells grown in RPMI1640 with unreated serum (RPMI+s) (AID 1963883). Note: nearly all actives have a fitted effect of over 35% in size. In a few lines:
as §1

A short description of assay [11]: Quantitative highthroughput screen to assess conditional lethalithy of SEM cells grown in RPMI1640 with dialyzed fetal bovine serum (RPMI+ds) (AID 1963884). For Viability: series mostly up to about 46 µM. Note: nearly all actives have a fitted effect of over 35% in size. In a few lines: as §1

Inconclusive results are not listed. Activity calls are given as the source filed them. Calls come from the whole dose curve; as a rule, active = well fitted curve in the direction sought with a large enough effect; inconclusive = small, poorly fitted or top-dose-only effect, or another doubt; inactive = no such curve, though single readings can be large; an effect the other way counts as inactive or inconclusive.
Potency is the fitted concentration of half-maximal effect.

Turning to `CC(C)[C@](O)(c1ccc2cc(OC(F)F)c(OC(F)F)cc2c1)c1cn[nH]n1`, the Potency in assay [1] is 14.8 µM (active); in assay [2], 25.1 µM (active).
With `CC(C)CN(C[C@H](O)[C@H](Cc1ccccc1)NC(=O)O[C@H]1CCOC1)S(=O)(=O)c1ccc(N)cc1`, the Potency result in assay [3], in assay [4] and in assay [5] was “inactive” in each case.
As for `CC[C@H]1OC(=O)[C@H](C)[C@@H](O[C@H]2C[C@@](C)(OC)[C@@H](O)[C@H](C)O2)[C@H](C)[C@@H](O[C@@H]2O[C@H](C)C[C@H](N(C)C)[C@@H]2O)[C@](C)(O)C[C@@H](C)CN(C)[C@H](C)[C@@H](O)[C@]1(C)O`, the Potency result in [3], in assay [4] and in [5] was “inactive” each time.
Consider `C[C@H]1C[C@@H]2[C@@H]([C@@H](O)C[C@@]3(C)[C@H]2CC[C@]3(O)C(=O)CO)[C@@]2(C)C=CC(=O)C=C12`, for which the Potency result in assay [3], in assay [4] and in assay [5] was “inactive” each time.
With `CCCCC(C=O)NC(=O)C(CC(C)C)NC(=O)OCc1ccccc1` (stereo not drawn), the Potency result in assay [3], in assay [4], in assay [5] and in assay [6] was “inactive” each time.
In the case of `Cc1cccc(CC(=O)N2CCc3c2ccc(-c2cn(C)c4ncnc(N)c24)c3F)n1`, the Potency in assay [1] is 2.06 µM (active). The Potency result in assay [2] is “inactive”.
For `CN1Cc2c(N)cccc2C(c2ccccc2)C1` (stereo not drawn), in that order: “inactive” and “inactive”.
`CC(C)C(=O)Oc1ccc(CO)cc1[C@H](CCN(C(C)C)C(C)C)c1ccccc1`: the Potency entry in [3], in assay [4], in assay [5], in [6] and in assay [7] was “inactive” each time.
`O=c1ccc2ccc(O)c(O)c2o1`: the Potency result in [3], in [4] and in [5] was “inactive” each time.
`O=C(c1ccc(NS(=O)(=O)c2cccc3cccnc23)cc1)N1CCN(CC2CC2)CC1`: the Potency entry in assay [1] and in assay [2] was “inactive” in each case.
In the case of `COc1cc2ncnc(Nc3ccc(F)c(Cl)c3)c2cc1NC(=O)C=CCN1CCCCC1`, the Potency entry in [3] and in assay [4] was “inactive” in each case.
As for `COc1ccc(Cl)c(Nc2nc3ccccc3nc2NS(=O)(=O)c2cccc(NC(=O)C(C)(C)N)c2)c1`, the results for the Potency in assay [1] and in assay [2] were 8.2 µM (active) and 20 µM (active), respectively.
Take `CN1CCC[C@H]1CCO[C@](C)(c1ccccc1)c1ccc(Cl)cc1`: the Potency entry in [3], in assay [4], in assay [5], in [6], in assay [7] and in assay [8] was “inactive” each time. Further, the Potency result in assay [9], in assay [10] and in assay [11] was “inactive” each time.
In the case of `O=C(NCc1ccccc1)[C@H](Cc1ccccc1)NC(=O)[C@@H]1O[C@@H]1C(=O)NCCc1ccc(O)cc1`, the Potency result in assay [3], in assay [4], in assay [5], in [6], in assay [7] and in assay [8] was “inactive” in each case. Also, the Potency result in assay [9] is “inactive”.
For `COc1ccc2c3c1OC1C[C@@H](O)C=C[C@@]31CCN(C)C2` (stereo partly drawn), the Potency entry in [3], in [4], in assay [5], in assay [6], in assay [7] and in [8] was “inactive” in each case. Further, the Potency result in [9], in [10] and in assay [11] was “inactive” throughout.
Turning to `O=C1NC(=O)C(=Cc2cccc(C(F)(F)F)c2)S1`, the Potency result in assay [3], in [4], in assay [5], in [6], in [7] and in [8] was “inactive” throughout. For the same molecule, in assay [9], the Potency entry was “inactive”.
Consider `CCC(=C(CC)c1ccc(O)cc1)c1ccc(O)cc1`, for which the Potency result in [3], in assay [4], in assay [5], in [6], in assay [7] and in [8] was “inactive” throughout. The Potency result in assay [9] and in assay [10] was “inactive” each time.
For `CC(C)(C)[N+]([O-])=Cc1ccc(S(=O)(=O)O)cc1S(=O)(=O)O`, the Potency entry in assay [3], in [4], in assay [5], in assay [6], in assay [7] and in [8] was “inactive” each time. In addition, the Potency result in [9] is “inactive”.
Consider `CCC=CC[C@H]1C(=O)CC[C@@H]1CC(=O)OC`, for which the Potency result in assay [3], in [4], in assay [5], in assay [6], in assay [7] and in assay [8] was “inactive” in each case.
Consider `NC(=O)c1ncn([C@@H]2O[C@H](CO)[C@@H](O)[C@@H]2O)c1N`, for which the Potency result in [3], in assay [4], in assay [5], in assay [6], in [7] and in assay [8] was “inactive” in each case. Further, the Potency in assay [9] is 18.7 µM (active).
For the molecule `C=C1CCC2[C@](C)(CO)C(O)CC[C@]2(C)C1CC=C1C(=O)OCC1O` (stereo partly drawn), the Potency result in assay [3], in [4], in assay [5], in assay [6], in assay [7] and in assay [8] was “inactive” throughout. In addition, the Potency entry in [9] and in assay [11] was “inactive” each time. Moreover, the Potency in assay [10] is 0.034 µM (active).
Consider `COc1cc(C=CC(=O)O)ccc1O`, for which the Potency entry in assay [3], in assay [4], in assay [5], in [6], in assay [7] and in [8] was “inactive” in each case. The Potency entry in [9] and in [10] was “inactive” in each case.
Regarding `Cc1c(-c2cccc3c(CCCOc4cccc5ccccc45)c(C(=O)O)n(Cc4cccnc4)c23)c(COc2ccc(N3CCN([S+](=O)([O-])N(C)C)CC3)cc2)nn1C`, the Potency result in assay [3], in [4], in assay [5], in assay [6], in assay [7] and in [8] was “inactive” throughout.
For the molecule `C=CC(=O)Nc1cccc(Nc2nc(NC3CCC(N(C)C)CC3)nc3c2ncn3C(C)C)c1` (stereo not drawn), the Potency in assay [3] is 2.96 µM (active); in assay [4], 2.35 µM (active); in assay [5], 2.35 µM (active); in [6], 3.32 µM (active); in assay [7], 4.18 µM (active); in [8] it was 3.32 µM (active). The Potency in assay [9] is 1.05 µM (active); in assay [10], 2.09 µM (active); in [11], 1.05 µM (active).
As for `O=C(O)[C@H](CC(=O)N1C[C@@H]2CCCC[C@H]2C1)Cc1ccccc1`, the Potency entry in assay [3], in [4], in assay [5], in assay [6], in [7] and in assay [8] was “inactive” in each case. Moreover, the Potency result in [9] and in assay [10] was “inactive” each time.

Values taken from PubChem BioAssay (NCATS).
